From PubChem BioAssay AID489042 (NMMLSC, 2010)
Unmarked numbers belong to inactive results. Rule as the data show it: active = inhibition score above about 11; inactive = the rest.

Experiment: S. cerevisiae short- and long-term growth effects – BY4741, OD595, 24 h, dose response (AID 489042)
Settings: flow cytometer event count, 7 d (AID 449753), hits give high values

Q: With `O=C(OCc1c(F)cccc1Cl)c1cnc2ccccc2n1` as the molecule, how does the inhibition score read?
A: 0

Q: Which inhibition score does the source give for `O=C(/C=C/c1ccccc1)NC(=S)NNC(=O)Cc1cccs1` here?
A: 0

Q: For `Cc1cc2nc3ccc(N(C)C)cc3nc2cc1N`, which inhibition score is on record?
A: 0

Q: For `Cc1cc(C)c2[nH]c3nc(SCC(=O)O)nnc3c2c1`, which inhibition score is on record?
A: 0

Q: For `CCN(CC)C(=O)c1cccc2nc3ccccc3nc12`, which inhibition score is on record?
A: 0

Q: With `C#CCSc1nnc(-c2ccc([N+](=O)[O-])cc2)o1` as the molecule, how does the inhibition score read?
A: 0

Q: With `c1ccc2[nH]c3cc4ncnc4cc3nc2c1` as the molecule, how does the inhibition score read?
A: 0

Q: Which inhibition score does the source give for `COc1ccc2nc3cccc(OC)c3nc2c1` here?
A: 0

Q: With `[O-][n+]1c2ccccc2[n+]([O-])c2cc(O)ccc21` as the molecule, how does the inhibition score read?
A: 0
